PAFAH1B2 inh: PAFAH1B2 enzyme inhibitors, primary screen, biochemical, fluorescence polarization, human; Platelet-activating factor acetylhydrolase IB subunit alpha2 (Homo sapiens), P68402; recombinant PAFAH1B2, FP-rhodamine activity probe; inhibition, % at 3.39 µM; actives 1.2% (n = 340,000);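 active means inhibition above the mean of all tested compounds plus 3 SD, cut at about 24% in these data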;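 further: 0% = enzyme with DMSO and 100% = wells lacking PAFAH1B2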
Target sequence (P68402 whole entry, looked up): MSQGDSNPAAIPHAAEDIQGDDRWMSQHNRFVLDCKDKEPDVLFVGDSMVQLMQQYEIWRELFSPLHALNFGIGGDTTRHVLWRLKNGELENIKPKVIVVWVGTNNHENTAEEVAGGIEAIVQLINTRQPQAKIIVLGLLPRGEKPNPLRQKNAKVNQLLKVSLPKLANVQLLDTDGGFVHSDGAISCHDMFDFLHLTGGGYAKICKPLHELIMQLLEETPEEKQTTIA
pPAFAH inh: pPAFAH enzyme inhibitors, primary screen, biochemical, fluorescence polarization, human; recombinant pPAFAH, FP-rhodamine probe fluorescence polarization; actives 1.5% (n = 330,000); Platelet-activating factor acetylhydrolase (Homo sapiens), Q13093; inhibition, % at 3.39 µM;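 active means inhibition above the mean inhibition across the screen plus 3 SD, cut at about 25% in these data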;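 further: inhibitors block binding of the rhodamine activity-based probe so polarization drops; 0% = enzyme with DMSO and 100% = wells lacking pPAFAH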
Target sequence (Q13093 whole entry, looked up): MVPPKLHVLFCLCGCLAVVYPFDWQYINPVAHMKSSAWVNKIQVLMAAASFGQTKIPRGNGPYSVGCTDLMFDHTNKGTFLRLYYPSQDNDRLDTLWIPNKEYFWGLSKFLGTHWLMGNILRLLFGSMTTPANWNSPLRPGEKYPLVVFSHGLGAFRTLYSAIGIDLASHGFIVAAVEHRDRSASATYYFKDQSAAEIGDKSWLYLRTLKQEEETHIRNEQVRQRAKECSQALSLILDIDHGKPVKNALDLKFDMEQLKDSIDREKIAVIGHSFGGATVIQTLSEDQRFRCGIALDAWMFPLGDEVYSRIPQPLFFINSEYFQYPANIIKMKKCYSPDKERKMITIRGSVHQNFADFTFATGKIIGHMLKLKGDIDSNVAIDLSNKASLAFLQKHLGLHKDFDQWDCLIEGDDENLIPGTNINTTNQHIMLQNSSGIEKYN
Fam108B inh: mouse Fam108B serine hydrolase inhibitors, primary screen, counter-screen for RBBP9 inhibitor project, biochemical, fluorescence polarization | recombinant Fam108B, FP-Rh probe fluorescence polarization | inhibition, % at 9.51 µM | actives 0.33% (n = 300,000) | AID 1947, 2009;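 active means inhibition above the screen mean inhibition plus 3 SD, computed separately per campaign, cut at about 18% in these data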;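 further: inhibitors lower polarization as less probe binds the enzyme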
PAFAH2 inh: PAFAH2 enzyme inhibitors, primary screen, biochemical, fluorescence polarization, human. actives 0.99% (n = 340,000). inhibition, % at 3.39 µM. recombinant PAFAH2, FP-rhodamine activity probe. Platelet-activating factor acetylhydrolase 2, cytoplasmic (Homo sapiens), Q99487. AID 492956, 2010;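 active means inhibition above the mean over all tested compounds plus 3 SD, cut at about 30% in these data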;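 further: inhibitors block probe labeling of enzyme so polarization drops; 0% = enzyme with DMSO and 100% = wells lacking PAFAH2 protein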
PAFAH1B3 inh: PAFAH1B3 enzyme inhibitors, primary screen, biochemical, fluorescence polarization, human; actives 0.28% (n = 340,000); recombinant PAFAH1B3, FP-rhodamine probe; inhibition, % at 3.39 µM;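 active means inhibition above the screen-wide average of all tested compounds plus 3 SD, cut at about 25% in these data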;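 further: 0% = enzyme with DMSO only and 100% = wells lacking PAFAH1B3 protein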
PME-1 inh: PME-1 inhibitors via competitive probe labeling, primary screen, biochemical, fluorescence polarization, FP-Rh probe, HTS. actives 0.53% (n = 320,000). recombinant PME-1. inhibition, % at 5.9 µM. Protein phosphatase methylesterase 1 (Homo sapiens), Q9Y570. AID 2130, 2009;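 active means inhibition above the campaign mean of all compounds plus 3 SD, cut at about 26% in these data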;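 further: competitive labeling of PME-1 active site by serine hydrolase directed probe; 0% = PME-1 with DMSO and 100% = wells lacking PME-1 enzyme; inhibitors block probe labeling so polarization falls and inhibition rises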
PAFAH2 confirm: PAFAH2 enzyme inhibitors, confirmation, biochemical, fluorescence polarization, human; actives 65% (n = 2,300); inhibition, % at 3.39 µM; shares compounds with PAFAH2 inh; recombinant PAFAH2, FP-rhodamine activity probe; AID 493030, 2011;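 active means mean inhibition over three repeats above a set limit taken from the earlier primary screen, cut at about 30% in these data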;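 further: inhibitor blocks binding of rhodamine activity probe so polarization falls; 0% = enzyme with DMSO and 100% = wells lacking PAFAH2 protein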
* = called active by the depositor; . = not tested or not shown. Most compounds without a hit are left out; they make up all but 2.9% or so of the library.

SMILES	PAFAH1B2 inh	pPAFAH inh	Fam108B inh	PAFAH2 inh	PAFAH1B3 inh	PME-1 inh	PAFAH2 confirm
O=C(NCC1CCCO1)C(Cc1ccccc1)N1C(=O)C2C3C=CC(C4CC34)C2C1=O (stereo not given)	2.2	0.4	-2.2	42.5*	4.9	-0.8	26.0
Cc1ccc(/C=C2/SC(=S)N(CCCC(=O)Nc3cc([N+](=O)[O-])ccc3O)C2=O)cc1	4.1	7.6	-6.8	32.4*	8.9	2.7	15.7
CCOc1ncccc1C(=O)OCC(=O)Nc1cc(S(=O)(=O)N2CCCCC2)ccc1Cl	1.0	.	.	68.3*	4.0	.	54.7*
Nc1c(Cl)cc(Cl)cc1C(=O)OCC(=O)N1CCCC1=O	13.9	3.0	-1.7	40.4*	-0.4	5.9	36.2*
CCN(CC)C(=O)CSc1nc2c(sc(=S)n2-c2ccccc2OC)c(=O)n1-c1ccccc1	1.1	8.2	6.5	38.2*	-1.9	6.3	9.3
COC(=O)c1c(O)cc(=O)n2c1CCCCC2	0.3	3.8	-2.7	0.8	0.9	-4.1	.
Cc1cccc(C)c1OCC(=O)OCC(=O)Nc1ccc(Cl)cn1	2.4	19.2	.	-2.0	-1.4	7.3	.
CCOc1ncccc1C(=O)OCC(=O)Nc1cccc(S(N)(=O)=O)c1	-2.7	6.2	1.1	33.5*	2.6	-4.0	14.7
Cc1csc(Sc2ccc(C(=O)OCC(=O)Nc3ccc(F)cc3[N+](=O)[O-])cc2[N+](=O)[O-])n1	-0.1	5.3	2.6	33.5*	6.2	9.3	17.6
COc1ccc(CNC(=O)C(OC(=O)c2nsc(Cl)c2Cl)C(C)C)cc1 (stereo not given)	3.5	24.1	0.1	5.6	13.3	-4.3	.
Cn1c2ccccc2n2c(=O)c(Cl)c(-c3ccccc3)c(C#N)c12	5.3	5.5	-0.1	38.9*	11.8	-3.8	23.9
CCCNC(=O)C1CCN(S(=O)(=O)c2ccc3c(c2)OCCO3)CC1	7.8	0.3	-4.9	1.6	5.0	-1.7	.
COc1ccccc1NS(=O)(=O)c1ccc(O)c(C(=O)OCC(=O)c2ccc(Cl)cc2Cl)c1	13.1	9.8	-7.2	37.9*	4.2	2.7	23.1
CCN(C(=O)COC(=O)CSc1ccccc1)c1c(N)n(Cc2ccccc2)c(=O)[nH]c1=O	5.7	20.1	-0.1	-0.7	9.1	-7.1	.
CC(=O)OCCN1C(=O)c2ccc(-c3nc4ccccc4c(=O)o3)cc2C1=O	2.1	2.0	2.5	53.4*	-1.4	-3.8	45.8*
COc1cc(/C=N/NC(=O)CCN2CCN(C)CC2)cc2c1OCO2	-0.2	-3.6	3.0	-5.0	9.6	-2.7	.
Cc1cccc(-c2cc3nc(-c4ccccc4)cc(=O)n3[nH]2)c1	13.2	13.9	-1.8	41.1*	8.5	-28.3	26.3
CCCCOC(=O)NS(=O)(=O)c1sc(CC(C)C)cc1-c1ccc(Cn2c(CC)nc3c(C)cc(C)nc32)cc1	.	8.0	-10.1	.	.	-9.3	.
COc1ccc2[nH]c(C(=O)N/N=C/c3ccccc3OC)cc2c1	3.2	7.1	2.1	-3.8	7.5	0.0	.
COc1cccc(NC(=O)COC(=O)c2ccccc2C(=O)N2CCN(c3ccccc3)CC2)c1	2.0	6.6	2.6	54.5*	-7.5	3.7	54.2*
Cc1ccc(-c2ccc(/C=N/NC(N)=S)o2)cc1	5.0	7.4	-1.8	5.7	10.7	-4.1	.
Oc1ccc(Br)cc1/C=N/n1c(-c2ccccc2)n[nH]c1=S	9.3	-5.5	-2.7	10.3	6.0	-0.3	.
O=C(CS(=O)(=O)Cc1ccccc1)Nc1ccc(Cl)cn1	9.0	18.1	-6.7	61.1*	1.4	-5.8	40.0*
CCCCCCN(C(=O)CCCCCN1C(=O)NC(c2ccc(-c3ccccc3)cc2)C(C(=O)OCc2ccccc2)=C1C)C(C(=O)NCCCC)c1ccc(OCC(=O)OC)cc1 (stereo not given)	.	18.6	-6.2	.	.	1.0	.
O=C(COC(=O)c1ccc(F)c(S(=O)(=O)N2CCOCC2)c1)NCc1ccc(F)cc1	1.6	0.5	.	32.6*	11.3	.	25.0
SMILES	PAFAH1B2 inh	pPAFAH inh	Fam108B inh	PAFAH2 inh	PAFAH1B3 inh	PME-1 inh	PAFAH2 confirm
CSc1ccccc1OCc1cc(C(=O)N(C)Cc2cnccn2)no1	4.7	2.2	-0.2	5.7	11.7	2.7	.
O=C(NCCC1CCCCN1S(=O)(=O)c1ccccc1)C(=O)NCc1ccccc1 (stereo not given)	15.2	2.5	1.4	2.8	12.7	-3.8	.
CC(=O)c1cccc(NC(=O)COC(=O)c2ccccc2C)c1	5.2	5.3	0.1	62.6*	-4.0	-5.4	61.8*
COc1ccccc1-n1nnnc1SCC(=O)N1CCCC1=O	3.3	-2.3	1.1	51.4*	-3.1	0.0	42.1*
O=C(COC(=O)c1ccncc1)NCc1ccccc1	5.5	1.1	-2.0	-9.1	4.8	-2.3	.
O=C(O)c1cccc(NS(=O)(=O)c2ccc(Oc3ccc(S(=O)(=O)Nc4cccc(C(=O)O)c4)cc3)cc2)c1	6.8	10.3	4.3	-7.1	4.9	1.4	.
CCN1C(=O)c2cccc3c(S(=O)(=O)Nc4ccncc4)ccc1c23	3.8	4.2	2.3	6.8	2.7	-2.3	.
CCOC(=O)c1ccccc1NC(=O)COC(=O)c1ccc(C)c(S(=O)(=O)N2CCOCC2)c1	-4.1	3.6	-5.0	16.7	4.0	2.0	.
COc1cccc(C(=O)O/N=C(\N)Cc2ccc(Cl)cc2)c1	5.3	18.8	4.9	69.2*	3.9	1.4	55.9*
COc1cccc(/C=C/C(=O)OCC(=O)Nc2cccc(S(=O)(=O)N3CCCCC3)c2)c1OC	-0.9	3.6	-27.7	39.0*	-1.1	-36.4	54.5*
Cc1ccccc1NC(=O)Cc1nnc(SCC(=O)N2CCOCC2)n1C	3.3	2.6	-1.7	-2.3	8.5	-0.4	.
CN(C(=O)COC(=O)/C=C/c1cccs1)C1CCCCC1	-0.3	1.9	.	75.4*	1.4	.	73.1*
COc1ccc(C(=O)O/N=C2\CCS(=O)(=O)c3sccc32)cc1	2.0	9.4	2.0	89.1*	10.1	7.2	83.4*
O=C(COC(=O)c1ccccc1C(=O)N1CCN(c2ccccc2)CC1)Nc1ccc(F)cc1	1.7	4.8	2.6	73.9*	-1.0	0.7	60.0*
O=C(Nc1ccccc1C(=O)NCc1cccnc1)c1ccccc1Cl	1.7	1.8	0.1	3.1	4.2	1.2	.
N#CCC(=O)Nc1ccc(C(=O)OCC(=O)C23CC4CC(CC(C4)C2)C3)cc1	6.7	2.2	-13.1	63.2*	-4.8	17.5	61.7*
N#Cc1nc(-c2ccco2)oc1NCc1ccccc1Cl	.	9.0	-3.9	.	.	-0.6	.

Source: PubChem (The Scripps Research Institute Molecular Screening Center)
